# PubChem BioAssay (EPA / NIEHS)
# Values joined by “and” are separate entries in the source; they are usually repeats but may differ in a detail not shown here. Equal entries are not always repeated. Inconclusive results are not listed. Active and inactive are the calls of the source. The calls were made as follows: active = hit-call score of the fitted dose curve at least 0.9, where 1 is the maximum; inconclusive = response in the unintended direction; inactive = score below 0.9.
# Target: human Matrix Metalloproteinase-9 (MMP9), MMP9 (gene 4318) (UniProt P14780)
# Experiment: NVS_ENZ_hMMP9: NovaScreen (NVS) Enzymatic Assay for human Matrix Metalloproteinase-9 (MMP9) (AID 2283190);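 also: cell-free recombinant MMP9 protease activity read by fluorescent substrate signal; active means inhibition seen as loss of fluorescence signal versus DMSO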
# Summary of the method: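 Extracted enzyme, fluorescent substrate, 1 h post-dose read. Single conc 25 uM in duplicate, then concentration series for actives. Activity = signal loss relative to DMSO negative control.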
# human Matrix Metalloproteinase-9 (MMP9), MMP9 (gene 4318), sequence (P14780 whole entry, looked up): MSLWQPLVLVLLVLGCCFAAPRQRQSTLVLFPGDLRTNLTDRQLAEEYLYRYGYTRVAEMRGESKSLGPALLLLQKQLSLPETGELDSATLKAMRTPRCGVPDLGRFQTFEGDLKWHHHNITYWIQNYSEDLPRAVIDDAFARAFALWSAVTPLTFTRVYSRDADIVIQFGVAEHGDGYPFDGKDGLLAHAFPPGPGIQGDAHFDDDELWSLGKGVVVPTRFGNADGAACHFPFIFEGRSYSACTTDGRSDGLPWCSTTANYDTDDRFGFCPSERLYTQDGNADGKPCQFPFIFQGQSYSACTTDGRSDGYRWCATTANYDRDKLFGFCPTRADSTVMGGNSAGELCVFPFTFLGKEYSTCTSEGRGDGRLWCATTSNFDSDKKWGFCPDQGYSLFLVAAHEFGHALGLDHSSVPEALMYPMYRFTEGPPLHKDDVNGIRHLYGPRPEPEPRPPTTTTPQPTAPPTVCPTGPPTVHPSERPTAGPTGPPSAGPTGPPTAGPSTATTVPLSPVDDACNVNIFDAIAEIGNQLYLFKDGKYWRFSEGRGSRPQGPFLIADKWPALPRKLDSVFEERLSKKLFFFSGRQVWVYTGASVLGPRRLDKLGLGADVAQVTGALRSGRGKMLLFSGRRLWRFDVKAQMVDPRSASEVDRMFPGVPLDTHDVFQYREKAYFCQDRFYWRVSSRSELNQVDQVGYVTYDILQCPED
Compound,outcome,AC50
CC/C(=C(\c1ccccc1)c1ccc(OCCN(C)C)cc1)c1ccccc1,inactive,–
CCOC(=O)C(=O)OCC,–,4.5 µM (active)
COC(=O)c1ccc(C(=O)OC)cc1,inactive,–
C=CCOCC(O)CO (centres undefined),–,1.68 µM (active)
CCCOC(=O)CC,–,6.89 µM (active)
OCCN1CCOCC1,–,4.96 µM (active)
Cc1ccc(C(C)(C)O)cc1,–,4.24 µM (active)
CC(C)(O)CCc1ccccc1,inactive,–
Nc1ccc(N)c([N+](=O)[O-])c1,–,4.96 µM (active) and 1.02 µM (active)
CCCCCCCCCO,–,10.6 µM (active)
C=CC(=O)OCC(CO)(COC(=O)C=C)COC(=O)C=C,–,10.5 µM (active)

# Target: human Phosphodiesterase 5 (PDE5), PDE5A (gene 8654) (UniProt O76074)
# Experiment: NVS_ENZ_hPDE5: NovaScreen (NVS) Enzymatic Assay for human Phosphodiesterase 5 (PDE5) (AID 2283194)
# Summary of the method: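 Recombinant human PDE5 with specific substrate, read 1 h after dosing by fluorescence with electrophoretic mobility-shift separation of substrate and product. Initial single-concentration duplicate screen at 25 uM, actives followed in concentration series; loss of activity versus DMSO.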
Compound,AC50,outcome
O=C(c1ccc(OCCN2CCCCC2)cc1)c1c(-c2ccc(O)cc2)sc2cc(O)ccc12,4.96 µM (active),–
CCCCOCCOCCO,–,inactive
C=C(C)C(N)=O,–,inactive
